The results in this text go back to PubChem BioAssay AID504652 (National Center for Advancing Translational Sciences (NCATS), 2011).

About 11,000 (3.1%) of roughly 360,000 compounds were called active. The list comes from a sample in which actives are over-represented; it also holds similar structures and randomly drawn compounds. A number with no mark means an inactive call. Cut-off read from the data, not from the text of the source: active = activity change below about -30%; inactive = the rest.
% is set by controls: 0 for no effect and ±100 for the full control effect.

In the experiment the target is D(1A) dopamine receptor (Homo sapiens) (UniProt P21728). As to the kind of experiment: Antagonist of Human D 1 Dopamine Receptor: qHTS. Particulars: HEK293 TREx D1 cells, calcium flux, dopamine EC80; at 10 µM; hits give low values. The text has this: Dopamine receptors (DARs) are involved in the etiology and/or therapy of a number of neuropsychiatric and endocrine disorders. For instance, all receptor-based antiparkinsonian drugs work via stimulating the […] DAR subtype whereas all FDA-approved antipsychotic agents are antagonists of this receptor. […] There are three different types of allosteric modulators that we are seeking, two of which will stimulate or augment receptor signaling, allosteric agonists and potentiators, while the third, allosteric antagonists, will attenuate receptor signaling. The present primary screening assay measures compound antagonism after an EC80 addition of dopamine by tracking calcium flux in a […], inducible Hek293 Trex D1 cell line. NIH Chemical Genomics Center [NCGC] NIH Molecular Libraries Probe Centers Network [MLPCN] MLPCN Grant: NS064831-01 Assay Submitter (PI): David Sibley
Chain of D(1A) dopamine receptor (Homo sapiens) (P21728 whole entry, looked up): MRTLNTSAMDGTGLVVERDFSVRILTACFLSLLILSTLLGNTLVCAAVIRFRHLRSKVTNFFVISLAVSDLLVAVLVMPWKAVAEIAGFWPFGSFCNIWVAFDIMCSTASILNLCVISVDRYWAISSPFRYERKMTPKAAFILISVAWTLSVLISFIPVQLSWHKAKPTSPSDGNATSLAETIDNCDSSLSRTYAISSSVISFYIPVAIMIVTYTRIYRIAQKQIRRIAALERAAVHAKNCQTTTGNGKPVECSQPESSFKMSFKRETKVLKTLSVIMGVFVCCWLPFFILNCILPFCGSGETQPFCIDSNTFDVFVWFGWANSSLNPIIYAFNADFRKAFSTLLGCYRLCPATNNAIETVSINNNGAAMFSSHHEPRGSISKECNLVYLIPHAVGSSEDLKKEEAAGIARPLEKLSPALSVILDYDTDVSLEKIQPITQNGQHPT
Freshly passaged cells are plated in 1536 well black, clear bottom plates at a density of 4000 cells/well in 3 ul of complete media containing 1x tetracycline inducer. After an overnight incubation at 30 C in 5% CO2, cells are loaded with 2 ul of the no wash Calcium Assay Kit (ABD Bioquest) and incubated at room temperature for 30 to 90 minutes. Agonist read: A 10 cycle (1 second/cycle) baseline measurement is taken and then the FDSS online 1536 pintool delivers 23 nl of compound library (as well as dopamine controls) to the plate. The plate is measured for kinetically at 1 cycle/sec for 180 seconds. Following the 180 second read, 1 ul of an EC80 (negative modulation assay) is delivered by an onboard pipette head. Measurements are taken kinetically for an additional 180 seconds.
On to `Cc1ccccc1C(=O)Nc1cc(C)c(O)c(-c2nc3ccccc3o2)c1`, for which the activity change, negative = inhibition is 5.18%.

Turning to `COc1cc(CN(CC2CCCO2)C(=O)c2ccccc2F)cc(OC)c1OC` (configuration not stated), the activity change, negative = inhibition is -5.27%. As for `COc1ccc(C2N=C(N)N=C(N)N2c2ccccc2)cc1OC` (configuration not stated), the activity change, negative = inhibition is -44.6% (active). As for `CC(Nc1nc(C(F)(F)F)nc2ccccc12)c1cccs1` (configuration not stated), the activity change, negative = inhibition is -20.1%. Regarding `CN1CN(C)c2ccc([N+](=O)[O-])c3cccc1c23`, the activity change, negative = inhibition was 1.14%. As to `CCc1ccc(NC(=O)c2cc(S(=O)(=O)NC3CCCCCC3)ccc2F)cc1`, the activity change, negative = inhibition was 1.8%. Regarding `CCOC(=O)c1c(NC(C)=O)c2c3c(sc2n1Cc1c(C)cc(C)cc1C)CCCC3`, the activity change, negative = inhibition is 27.5%. In the case of `Cc1cccc(CC(=O)N2CC(=O)Nc3ccc(F)cc3C2c2ccccc2)c1` (configuration not stated) it was -5.67%; in that of `N#Cc1nc(COc2ccc(Cl)cc2)oc1N1CCCC1`, -31.6% (active). For the compound `CCn1c(CSc2ncccn2)nnc1SCC(=O)N1c2ccccc2CC1C` (configuration not stated), the activity change, negative = inhibition was -3.34%.

Take `COc1ccc(NC(=O)CSc2nc3ccccc3[nH]2)cc1`: the activity change, negative = inhibition was 7.52%. Regarding `Cc1nc(CNS(=O)(=O)c2ccc(Oc3ccccc3)cc2)cs1`, the activity change, negative = inhibition was -42.6% (active). The same measure for `CCc1cc2c(-c3ccccc3)cc(=O)oc2c2c1OCN(Cc1ccc(C)cc1)C2`: -3.71%; for `COc1ccccc1N1CCN(C2C(=O)c3ccccc3N2C(C)=O)CC1` (configuration not stated): -1.14%; for `CCN(CC)S(=O)(=O)c1nnc(NC(=O)COc2ccccc2Cl)s1`: 1.29%.

Regarding `CCC(C(=O)Nc1ccc(C(C)C)cc1)c1ccccc1` (configuration not stated), the activity change, negative = inhibition is -50.8% (active). As to `Cc1ccccc1CSCCNC(=O)C1CCN(S(=O)(=O)Cc2ccccc2)CC1`, the activity change, negative = inhibition is -13.9%.

`COc1cc(NC(=O)Cn2nc(-c3ccc(C)c(C)c3)ccc2=O)cc(OC)c1`: the activity change, negative = inhibition was -2.73%.

As to `Cc1ccccc1OCC(=O)NNC(=O)c1ccc(-n2cncn2)c([N+](=O)[O-])c1`, the activity change, negative = inhibition was -67.1% (active). Regarding `CCOC(=O)CNC(=O)c1cc2c(=O)n3cccc(C)c3nc2s1`, the activity change, negative = inhibition is 0.697%. As for `CCOC(=O)c1ccc(NC(=O)CCS(=O)(=O)c2ccc3c(c2)oc(=O)n3C)cc1`, the activity change, negative = inhibition was -34.1% (active).

As to `Cc1cccc(N2CCN(C(=O)c3cnc(N4CCCC4)nc3C)CC2)c1C`, the activity change, negative = inhibition is 10%. As to `COc1ccc(C(=O)NC(=S)Nc2ccccc2N2CCN(S(C)(=O)=O)CC2)cc1OC`, the activity change, negative = inhibition was -7.6%. As to `Cc1cc(NC(=O)Nc2ccc(Cl)cc2)n(-c2ccccc2)n1`, the activity change, negative = inhibition is -15.2%. With `COc1ccc(N2CCN(Cc3nc4c(c(=O)[nH]c(=O)n4C)n3Cc3ccc(Cl)cc3)CC2)cc1`, the activity change, negative = inhibition is -1.05%. Take `Cc1ccc(NC(=O)c2cn3c4c(ccc(Cl)c4c2=O)OC(C)C3)cc1C` (configuration not stated): the activity change, negative = inhibition is -1.66%.

For the compound `CCC(C)c1ccc2oc(-c3ccc(NC(=O)c4cc5ccccc5o4)cc3)nc2c1` (configuration not stated), the activity change, negative = inhibition is -6.42%.
